Consider 39 molecules from PubChem BioAssay.

SMILES strings stand for the structures.

The assay can be described thus: inhibitors of PAF-induced NFkB signaling in CF airway cells, dose response, cell-based, uHTS hits, panel, cytotoxicity readout (AID 624344). Conditions: CF bronchial epithelial cells, PAF-induced NFkB reporter inhibition, with PAF, run 2; at 79 µM (top of the series) unless noted.
With `CS(=O)(=O)Nc1cccc(-c2cc(NC=O)c3ncc(-c4ccc(F)cc4)n3c2)c1`, the inhibition worked out at 88.3%.

As for `C[C@@H]1CN([C@H](C)CO)C(=O)c2cc(NC(=O)Nc3ccc(C(F)(F)F)cc3)ccc2O[C@H]1CN(C)S(=O)(=O)c1ccc(Cl)cc1`, the inhibition worked out at 92.7%.

On to `Cc1c(C(=O)OCC(C)C)[nH]c2c1C(=O)CC(c1ccco1)C2` (centres undefined), for which the inhibition is 61.5%.

With `COc1ccc(COC(=O)C2=C(C)NC(=O)NC2c2ccc(F)cc2)cc1` (centres undefined), the inhibition was 105%.

With `O=C(COc1ccc(Cl)cc1)Nc1ncc([N+](=O)[O-])s1`, the inhibition was found to be 83.3%.

On to `O=C(O)/C=C/c1ccc2c(-c3ccccc3)onc2c1`, for which the inhibition came out at 105%.

Regarding `Cc1nc2sc(C(N)=O)c(N)c2c2c1CCCC2`, the inhibition was determined as 104%.

As to `CCN1CCN(Cc2ccc(NC(=O)c3ccc(C)c(NC(=O)c4cccc5[nH]ccc45)c3)cc2C(F)(F)F)CC1`, the inhibition stood at 77.6%.

Take `O=C(CCl)N(Cc1cc(=O)[nH]c2ccccc12)c1ccccc1`: the inhibition is 83.6%.

Take `Nc1nc(N)nc(-c2cc(O)ccc2O)n1`: the inhibition came to 116%.

Take `CCc1cc2c(Sc3nc4ccccc4s3)ncnc2s1`: the inhibition was 98.3%.

As to `O=C(Nc1ccc(Cl)cc1)c1nc[nH]c1C(=O)NCCCCNC(=O)c1[nH]cnc1C(=O)Nc1ccc(Cl)cc1`, the inhibition came out at 105%.

For `Cc1ccc(NS(=O)(=O)c2ccc(-c3cnc(C4CC4)o3)cc2)c(C)c1`, the inhibition came out at 111%.

As to `CC(=O)Nc1ccc(S(=O)(=O)N2c3ccccc3C(C)=CC2(C)C)cc1`, the inhibition came out at 56.4%.

For `CN1CCN(S(=O)(=O)c2ccc(Sc3nnnn3-c3ccccc3)c([N+](=O)[O-])c2)CC1`, the inhibition amounted to 99.5%.

With `CN(C)C=Nc1c(C(=O)c2ccccc2)sc2nccc(N(C)C)c12`, the inhibition was 105%.

For `COc1ccc(C2CNC(=O)C2)cc1OC1CCCC1` (centres undefined), the inhibition worked out at 81.6%.

Take `O=C(c1cc([N+](=O)[O-])ccc1N1CCOCC1)N1CCN(c2ccccc2)CC1`: the inhibition came out at 79.6%.

In the case of `COc1cccc(NC(=O)Nc2nnc(CC(=O)Nc3ccccc3)s2)c1`, the inhibition worked out at 85.1%.

As for `COc1cccc(C(=O)N2C(C(C)C)COc3cc(Br)ccc3S2(=O)=O)c1` (centres undefined), the inhibition is 101%.

Take `CC1(O)CC(c2ccc(Cl)cc2)=NN1C(=O)c1ccc(Cl)cc1` (centres undefined): the inhibition stood at 78.5%.

As to `O=C(c1[nH]c(C(F)(F)F)nc1-c1ccccc1)N1CCN(c2c(Cl)cncc2Cl)CC1`, the inhibition came out at 96.2%.

Consider `CCN1CCN(Cc2ccc(NC(=O)c3ccc(C)c(NC(=O)c4cc(-c5ccc(Br)cc5)n[nH]4)c3)cc2C(F)(F)F)CC1`, for which the inhibition is 112%.

For `O=C1OC(Nc2nc(-c3ccc(F)cc3)cs2)c2ccccc21` (centres undefined), the inhibition came to 113%.

For the molecule `Cc1ccc(CNc2ncnc(N)c2[N+](=O)[O-])cc1`, the inhibition amounted to 80.8%.

Take `C=C(C)[C@@H]1CC[C@]2(C(=O)O)CC[C@]3(C)[C@H](CC[C@@H]4[C@@]5(C)CC[C@H](O)C(C)(C)[C@@H]5CC[C@]43C)[C@@H]12`: the inhibition amounted to 57.6% [at 19.8 µM].

Consider `C/C(=N\Nc1cc(N2CCOCC2)ncn1)c1cccc([N+](=O)[O-])c1`, for which the inhibition is 95.3%.

Regarding `C=CCn1c(Oc2ccccc2F)nc2c1c(=O)n(C)c(=O)n2C`, the inhibition turned out to be 93.3%.

Consider `COc1ccc(OC)c(-c2nnc3n2N=C(c2ccc(OC)c(OCC4CC4)c2)CS3)c1`, for which the inhibition worked out at 85.1%.

Regarding `O=C(Nc1cccc(S(=O)(=O)N2CCCCC2)c1)Nc1ccc(Cl)cc1Cl`, the inhibition was determined as 117%.

On to `Cn1c(Sc2ccc(Br)cc2)c(C=O)c2ccccc21`, for which the inhibition was 112%.

Consider `O=C(Nc1ccc(F)cc1)Nc1ccc(N2CCCC2)c(S(=O)(=O)Nc2ccccc2Cl)c1`, for which the inhibition came out at 89.3%.

Turning to `CN(c1ncnc(N)c1[N+](=O)[O-])C1CCCCC1`, the inhibition amounted to 102%.

As for `Cc1ccnc(NC(=O)Cc2ccc(-c3ccccc3)cc2)c1`, the inhibition stood at 105%.

Turning to `COC(=O)c1ccc(-c2ccc(OC)c([C@H]3[C@H]4C=CC[C@@H](C)[C@@H]4C(=O)N3Cc3ccccc3)c2)cc1`, the inhibition was 80%.

With `CCCCCCc1cc2cc(C(=O)OCC)c(=O)oc2cc1O`, the inhibition was found to be 117%.

In the case of `CCC(Oc1ccccc1)C(=O)Nc1ncc([N+](=O)[O-])s1` (centres undefined), the inhibition came to 98.9%.

With `COc1ccc(-c2oc3ccc(-c4ccc(OC)nc4)cc3c2C#CC2(O)CCCCC2)cc1`, the inhibition came to 103%.

As for `O=C(c1nnsc1S(=O)(=O)c1ccc(Cl)cc1)N1CCOCC1`, the inhibition amounted to 85.4%.

In general, inhibition refers to the change of the read-out against control, counted positive when it falls.
